# Screens (PubChem)
# AmpC inh no detg: blocks E. coli AmpC beta-lactamase in detergent-free assay; P00811; AmpC nitrocefin hydrolysis, absorbance 480 nm, 0.0001% Triton; Potency, µM (doses to about 57.1 µM), for the others: top-dose activity change, negative = inhibition, hits mostly inhibitors; 0.52% of 330,000 active;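 also: plate controls were no compound for no effect and no enzyme for full effect; nearly all actives have a fitted effect of over 20% in size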
# Target sequence (P00811 whole entry, looked up): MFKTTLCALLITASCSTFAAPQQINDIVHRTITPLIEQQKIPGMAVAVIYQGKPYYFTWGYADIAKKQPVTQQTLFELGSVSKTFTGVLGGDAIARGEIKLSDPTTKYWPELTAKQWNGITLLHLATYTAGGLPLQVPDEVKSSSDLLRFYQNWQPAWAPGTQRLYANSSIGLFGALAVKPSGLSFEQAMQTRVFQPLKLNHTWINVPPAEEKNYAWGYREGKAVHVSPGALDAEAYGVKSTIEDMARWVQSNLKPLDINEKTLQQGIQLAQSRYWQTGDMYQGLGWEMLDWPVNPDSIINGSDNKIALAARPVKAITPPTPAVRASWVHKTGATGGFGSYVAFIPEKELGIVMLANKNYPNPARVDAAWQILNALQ
#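 20 mM phosphate pH 7.0 + 0.01% (detergent screen) or 0.0001% Triton X-100; 5.3 nM AmpC reagent; cpd preinc 15 min RT; nitrocefin (800 uM stock) to start; A480 q20 s × 4 min; Activity was normalised to no-enzyme and no-compound control wells.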
# Giardia FBPA inh: Giardia lamblia aldolase inhibition | A8B2U2 | purified Giardia FBPA | Potency, µM (doses to about 59.6 µM), without a hit: at the highest dose activity, negative = inhibition, most hits filed as inhibitors | 0.71% of 290,000 active; also: nearly all actives have a fitted effect of over 55% in size
# Target sequence (A8B2U2 whole entry, looked up): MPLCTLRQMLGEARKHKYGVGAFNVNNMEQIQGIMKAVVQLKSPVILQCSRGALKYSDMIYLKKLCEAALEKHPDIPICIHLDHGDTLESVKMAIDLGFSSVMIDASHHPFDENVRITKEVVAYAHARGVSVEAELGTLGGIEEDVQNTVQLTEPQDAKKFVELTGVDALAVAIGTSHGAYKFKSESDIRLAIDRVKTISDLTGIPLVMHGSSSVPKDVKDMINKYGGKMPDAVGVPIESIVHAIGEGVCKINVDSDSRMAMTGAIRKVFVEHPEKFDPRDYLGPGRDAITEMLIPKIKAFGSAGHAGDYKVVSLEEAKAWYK
#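 40 nM FBPA preincubated 10 min at RT with compound (up to 57.5 uM final), then substrate plus GAPDH/TPI/NAD/arsenate coupling and diaphorase/resazurin added. Fluorescence read after 20 min at RT, 525/598 nm.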
# AmpC inh detg: inhibitors of E. coli AmpC beta-lactamase with detergent. P00811. AmpC hydrolysis of nitrocefin, absorbance 480 nm, 0.01% Triton. Potency, µM (titrated, usually from 114 µM), without a hit: at the highest dose activity change, negative = inhibition, usual class: inhibitors. 0.041% of 370,000 active;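 also: 0% = no-compound wells and -100% = no-enzyme wells; nearly all actives have a fitted effect of over 25% in size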
#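 AmpC (5.3 nM in the dispensed reagent) in 20 mM phosphate pH 7.0 with 0.01% (detergent screen) or 0.0001% Triton X-100 was preincubated with compounds for 15 min at room temperature. Nitrocefin was then added from an 800 uM solution, and hydrolysis was followed at 480 nm.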
# Sm TGR block: S. mansoni TGR enzyme inhibition. Q962Y6. purified TGR, DTNB reduction, TNB absorbance 405 nm. Potency, µM (top dose mostly 114 µM), for inactives: top-dose activity change, negative = inhibition, hits mostly inhibitors. 3% of 360,000 active; also: nearly all actives have a fitted effect of over 60% in size
#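 TGR 20 nM + NADPH 100 uM (dispensed conc.), cpd preinc 15 min RT; start with NADPH (500 uM addition) then DTNB (15 mM addition). Kinetic TNB absorbance, 405 nm filter. Four-parameter Hill fit across titration.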
# Numbers without * were called inactive; ? = inconclusive; · = no result shown; [ ] = remark or other dose. In the library only some 3.6% were active in any assay of this set; here they are far more common. Calls follow the shape of the dose curve; as a rule, active = well fitted curve in the direction sought with a large enough effect; inconclusive = small, poorly fitted or top-dose-only effect, or another doubt; inactive = no such curve, though single readings can be large; an effect the other way counts as inactive or inconclusive. Unless noted, % is scaled to controls: 0 for no effect and ±100 for the full control effect; potency is read from the fitted curve at half-maximal effect.
SMILES,AmpC inh no detg,Giardia FBPA inh,AmpC inh detg,Sm TGR block
COc1ccc2nc(N3CCCCC3)c(C#N)cc2c1,2%,18µM*,-14%,-10%
O=C(O)CCCNC(=O)/C(=C\C=C\c1ccccc1)NC(=O)c1ccccc1Cl,-11%,-3%,-12%,40µM*
c1ccc(Cn2cnc3ccccc32)cc1,-11%,0%,?,1%
CC(C)=CCc1c(O)cc(C)oc1=O,·,-1%,·,·
Cc1noc(C)c1-c1ccc2ncnc(N3CCC(C(=O)O)CC3)c2c1,·,4%,·,·
O=C(O)CCN1C(=O)c2ccc(NC(=O)Cc3ccc(Cl)cc3)cc2C1=O,-19%,8%,1%,4%
Cc1cc(C)c2oc(-c3ccc(C)c(NC(=O)/C=C/c4ccco4)c3)nc2c1,·,·,-3%,13µM*
Cc1sc(NC(=O)/C=C/c2ccco2)c(C(=O)O)c1C,-20%,?,3%,40µM*
C/C(=N\Nc1nc(N)cc(Cl)n1)c1cccc([N+](=O)[O-])c1,-8%,-7%,-11%,4%
O=C(COC(=O)c1ccc(-c2ccc([N+](=O)[O-])cc2)o1)NC(=O)NC1CCCCC1,-22%,-6%,1%,40µM*
COc1ccc2c(Sc3ccc(C)cc3)c(C(=O)NCc3ccc(F)cc3)[nH]c2c1,·,·,24%,45µM*
FC(F)(F)c1cc(-c2ccco2)nc(NCc2cccnc2)n1,46%,2%,3%,45µM*
CC(C)NC(=S)N/N=C/c1ccc2c(c1)OCCO2,-35%,-8%,-7%,-26%
Cc1ccc(NC2=C(Cl)C(=O)c3ccccc3C2=O)cc1,-17%,?,-4%,3.5µM*
O=C(CSc1nnc(-c2ccccn2)n1Cc1ccco1)c1ccccc1,14%,-11%,?,?
CCN1CCN(Cc2nc3cc(NC(=O)c4ccccc4[N+](=O)[O-])ccc3n2CC)CC1,·,·,5%,1%
O=C(Nc1ccccc1)C1=C(c2ccccc2)S(=O)(=O)CCS1(=O)=O,-34%,-5%,-3%,0.25µM*
CC(C)(C)c1csc(N/N=C/c2ccc(O)cc2)n1,10µM*,-22%,0%,-27%
CCc1sc(C(C2C(=O)CC(C)(C)CC2=O)C2C(=O)CC(C)(C)CC2=O)cc1[N+](=O)[O-],-30%,14%,-3%,4µM*
Cc1cccc(N(C)C(=O)CCNS(=O)(=O)c2ccc3c(c2)CCN3C(=O)C2CC2)c1,·,·,2%,?
NC(=O)CC[C@H](NC(=O)c1ccc(F)cc1)C(=O)OCC(=O)Nc1ccc(N2CCOCC2)cc1,-19%,-2%,4%,-19%
Cc1cccc(-n2nc3c(c2NC(=O)c2ccco2)CS(=O)C3)c1C (configuration not stated),-5%,8%,-3%,0%
CCCN(CCC)C(=O)Cn1c(=O)n(CCCCC(=O)NC2CCCC2)c(=O)c2ccccc21,0.32µM*,1%,-1%,1%
COc1ccc(CNc2nc(-c3ccc(C(=O)N(C)C)cc3)nc3ccccc23)c(OC)c1,·,-14%,·,·
O=C(O)c1cccc(NC2=C(n3nnc4ccccc43)C(=O)c3ccccc3C2=O)c1,-1%,?,-7%,45µM*
SMILES,AmpC inh no detg,Giardia FBPA inh,AmpC inh detg,Sm TGR block
CCN(CC)CCCn1c(-c2ccccc2)nc2c(N(CCOC)CCOC)nc(C)nc21,·,1%,·,·
O=C(N/C(=C\c1ccc(-c2ccccc2)o1)C(=O)N1CCOCC1)c1ccccc1,128%,-7%,8%,?
CCCCNC(=O)c1ccc2c(=O)n(-c3ccccc3)c(=O)[nH]c2c1,·,·,5%,7%
Cc1oc(-c2ccccc2F)nc1CS(=O)(=O)CC(=O)N1CCOCC1,?,-3%,?,45µM*
CCCCCCCCn1cnc2c(N)c(C)c(C)cc21,85%,-2%,?,-21%
COc1cccc(NC(=O)CN(C)CC(=O)c2c(C)[nH]c3ccccc23)c1,-4%,·,0%,18µM*
Oc1ccc(C2CNCc3sccc32)cc1O (configuration not stated),-30%,-7%,?,35µM*
O=C(CSCc1ccc(Cl)cc1)NCCSCc1ccco1,-31%,-9%,-7%,28µM*
Cc1ccc(C)c(CNC(=O)c2cnc3sc(N4CCCC4)nn3c2=O)c1,·,·,17%,?
Cc1c(N=c2scc(-c3ccccc3)n2C)c(=O)n(-c2ccccc2)n1C,8%,5%,-3%,0%
COc1ccc(NC(=O)CC2C(=O)N(c3ccc(OC)cc3)C(=O)N2C2CCCCC2)cc1 (configuration not stated),·,·,9%,56µM*
CC(=O)Oc1ccc(C(=O)Nc2ccc(S(=O)(=O)NCC3CCCO3)cc2)cc1 (configuration not stated),-16%,7%,4%,4%
Cc1ccccc1CN1C(=O)C(C)S/C1=N/N=C/c1ccco1 (configuration not stated),-14%,-15%,-5%,25µM*
O=C(COC(=O)CCSc1ccc(F)cc1)NCc1ccc(F)cc1,-20%,·,·,·
COc1ccc2ccccc2c1C1CC(=O)N2CN(C)CSC2=C1C#N (configuration not stated),-49%,?,-13%,10µM*
CCc1ccc(CNC(=O)C(C)n2ccc3cc(S(=O)(=O)N4CCCCCC4)ccc32)cc1 (configuration not stated),·,·,3%,0%
Cc1[nH][nH]c(=O)c1C(c1ccc(-c2cccc(C(=O)O)c2)o1)c1c(C)[nH][nH]c1=O,-14%,20µM*,7%,?
Cc1cc(OC(=O)c2ccc(Cl)cc2Cl)nc(C)n1,-11%,6%,-3%,56µM*
NNC(=O)CSc1c(-c2cccs2)[nH]c2ccccc12,14µM*,9%,?,-24%
COc1ccc(C2C=C(c3ccc(Cl)c(Cl)c3)Nc3ncnn32)cc1 (configuration not stated),·,·,-6%,19%
Cn1c(SCC(=O)Nc2ccc(Cl)cc2F)nnc1-c1ccco1,0%,-3%,-3%,35µM*
CCOc1cc(/C=C2/C(=O)ON=C2C)ccc1OCc1ccc(F)cc1,-12%,-16%,1%,0%
COc1ccccc1CN(CC(=O)NCc1ccco1)C(=O)CNS(=O)(=O)c1ccccc1,-13%,1%,5%,50µM*
COC12C(COC(N)=O)C3=C(C(=O)C(C)=C(N)C3=O)N1CC1C2N1C (configuration not stated),-20%,?,6%,13µM*
CC(=O)C1=C(S(=O)(=O)c2ccc(C)cc2)CS(=O)(=O)C1,-16%,-17%,2%,·
O=C(/C=C/c1ccc([N+](=O)[O-])cc1)c1ccco1,-13%,-7%,-10%,-27%
CCC(=O)Nc1ccc(C(=O)NCc2ccccn2)cc1,-7%,2%,1%,·
O=C(COC(=O)c1ncc(Cl)c(Cl)c1Cl)Nc1ccc(Cl)cn1,-34%,·,-10%,40µM*
CCN(CC)c1ccc(C(=O)NNC(=O)CCNC(=O)c2ccccc2)cc1,-11%,·,?,2%
